Compound activity (PubChem BioAssay)
In the library only some 2.4% were active in any assay of this set; here they are far more common.
HSF1 inh = HSF1 inhibition | 300,000 tested, 0.77% active | AID 2098 | activity change, negative = inhibition, % at 7.5 µM (by protocol) | NIH3T3-HGL HSE-luciferase, MG132-induced, luminescence 8 h; active compounds read low;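 active = more than half of replicate wells show activity change below -50%, luminescence cut by over half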;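 note: luciferase reports HSF-1 transcriptional activity via heat shock element; 0% = median of DMSO wells and -100% = zero luminescence signal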
PPC-1+TRAIL kill = compounds killing PPC-1 cancer cells with TRAIL present (potentiator screen, no TRAIL-free arm); 220,000 tested, 0.41% active; cell killing (% activity), % at 4 µM or 5 µM; PPC-1 cells + TRAIL, ATPLite viability luminescence; AID 1443;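 active = cell killing above 50% in the first pass at 4 µM, then a duplicate retest at 5 µM averaging 50% or more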;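 note: plate controls were cells with TRAIL plus DMSO for no effect and medium-only wells lacking cells for full effect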
STAT1 blocker = inhibitors of IFN-gamma induced STAT1 signaling | NIH 3T3 STAT1-luciferase reporter, luminescence | inhibition, % at 5.5 µM | 200,000 tested, 0.35% active;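 active = inhibition above a set limit, the mean inhibition across all tested compounds plus 3 SD, cut at about 34% in these data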;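 note: 0% = IFN-gamma with DMSO and 100% = IFN-gamma with 300 µM nifuroxazide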
TRAIL sens C8 = caspase-8 TRAIL sensitization. 360,000 tested, 1% active. inhibition (viability loss, TRAIL sensitization), % at 10 µM. NB7+C8 cells + TRAIL, ATPlite viability luminescence. AID 624354;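 active = compounds causing at least 50% loss of cell viability in the single-dose screen, relative to plate controls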
STAT3 blocker = inhibitors of IL-6 induced STAT3 signaling; AID 862; U3A cells, IL-6 STAT3-luciferase reporter, luminescence; host cell line lacks STAT1; inhibition, % at 5.5 µM; 190,000 tested, 0.89% active;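 active = inhibition above the mean inhibition across all screened compounds plus 3 SD, cut at about 44% in these data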;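 note: 0% = DMSO only wells and 100% = 100 µM nifuroxazide control wells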
HSP90 inh = inhibitors of HSP90 luciferase refolding in rabbit reticulocyte lysate. luciferase refolding luminescence, 3 h. AID 1789. 290,000 tested, 0.91% active. inhibition, % at 5.6 µM;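 active = inhibition above the screen-wide mean plus 3 SD, computed separately per campaign, cut at about 16% in these data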;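 note: 0% = DMSO wells and 100% = 60 µM geldanamycin wells; inhibitors lower the luminescence because luciferase stays unfolded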
PPC1 cytotox = PPC-1 cell cytotoxicity; cytotoxicity, % at 5 µM; shares compounds with PPC-1+TRAIL kill; 1,200 tested, 50% active; PPC-1 viability, ATPlite luminescence, overnight;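 active = reconfirmed compounds whose average cytotoxicity reaches 50% or more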;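 note: 0% = DMSO-treated cells and 100% = wells holding medium but no cells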
The depositor's hits bear a star.

Screening Cc1ccc(-n2c(-c3ccc(Br)cc3)c[n+]3c2CCc2ccc4cccnc4c2-3)cc1 returned HSF1 inh 5.6, PPC-1+TRAIL kill 48.3, STAT1 blocker 39.0*, TRAIL sens C8 65.2*, STAT3 blocker 74.6*, HSP90 inh 1.7 and PPC1 cytotox 42.7.
Screening CCCCNc1c(-c2ccc(F)cc2)nc2nc(C)cc(C)n12 returned TRAIL sens C8 -18.0.
For CC(C)N(C)c1ncnc2c1ncn2[C@H]1CN(C2CCCC2)C[C@@H](CO)O1 the results were TRAIL sens C8 5.2.
Screening C[N+](=O)C1C(=O)Nc2ccccc21 (stereo not given) returned TRAIL sens C8 -2.6.
Screening O=C(Nc1nccs1)c1cnccn1 returned HSF1 inh -1.8, PPC-1+TRAIL kill 8.2, STAT1 blocker 4.1, TRAIL sens C8 -1.7, STAT3 blocker 7.5, HSP90 inh -0.2 and PPC1 cytotox 7.6.
For O=C(Nc1ccc(-c2cn3ccsc3n2)cc1)C1CCCC1 the results were HSF1 inh 22.9, PPC-1+TRAIL kill 72.6*, STAT1 blocker -25.0, TRAIL sens C8 78.9*, STAT3 blocker 34.5, HSP90 inh 1.5 and PPC1 cytotox 73.3*.
For CC1CCN(C(=O)COC(=O)c2cccc(S(=O)(=O)N3CCOCC3)c2)CC1 the results were TRAIL sens C8 16.8.
For CC(C)Cc1ccc(C(C)/C=C2/CCC(CN3CCCCC3)C2=O)cc1 (stereo not given) the results were TRAIL sens C8 10.9.
`CSc1ccccc1-c1nnc(-c2ccc(Cl)cc2Cl)o1` gave HSF1 inh 37.7, PPC-1+TRAIL kill 24.2, STAT1 blocker -25.1, TRAIL sens C8 45.4, STAT3 blocker 15.8 and HSP90 inh 2.2.
`COc1ccc(S(=O)(=O)Nc2c(C)n(C)n(-c3ccccc3)c2=O)cc1Br` gave HSF1 inh -7.5, TRAIL sens C8 -20.1 and HSP90 inh -6.0.
Screening COc1ccc(N/N=C(/N=Nc2nc(C)cc(=O)[nH]2)c2ccccc2)cc1 returned HSF1 inh 0.1, PPC-1+TRAIL kill 61.3*, STAT1 blocker -18.5, TRAIL sens C8 53.2*, STAT3 blocker 25.1, HSP90 inh -2.4 and PPC1 cytotox 57.6*.
`COc1ccccc1Cc1c(-c2ccco2)nc2ccc(C)cn12` gave TRAIL sens C8 41.6.
`CC(=O)Nc1ccc2nc(NC(=O)c3ccco3)sc2c1` gave HSF1 inh 42.7, TRAIL sens C8 22.8 and HSP90 inh 3.2.
Screening NC(=S)NN=C1CSSC1 returned TRAIL sens C8 17.3.
CN(C)S(=O)(=O)c1ccc(-c2ccccc2)cc1 was read as HSF1 inh -4.2, PPC-1+TRAIL kill -21.1, STAT1 blocker -0.9, TRAIL sens C8 -1.8, STAT3 blocker -5.0, HSP90 inh 0.8 and PPC1 cytotox -18.9.
`C[C@@H]1Cc2[nH][nH]c(=O)c2[C@H](C)O1` gave TRAIL sens C8 10.4.
For Cc1ccc(NC(=O)Nc2ccc3c(c2)nc(C)n3C)cc1C the results were HSF1 inh -20.9, PPC-1+TRAIL kill 14.8, STAT1 blocker -79.4, STAT3 blocker 11.5 and HSP90 inh -5.2.
Screening O=C(CCCOc1ccc(Cl)cc1)N1CCCCC1 returned HSF1 inh 5.9, PPC-1+TRAIL kill 39.0, STAT1 blocker -10.5, TRAIL sens C8 23.1, STAT3 blocker 2.3 and HSP90 inh -0.1.
